# According to PubChem BioAssay AID652025 (National Center for Advancing Translational Sciences (NCATS), 2013):
# Screen size: about 360,000 compounds; about 240 (0.067%) were called active. The sample holds actives, similar compounds and a random draw of the others, so the mix is not that of the screen. A number with no mark means an inactive call. Rule as the data show it: active = activation above about 50%; inconclusive = mostly about 30% to 49%; inactive = weaker than that.
# Experiment: qHTS of IL-2 Activators; also: 0% is about no effect
# Details: IL-2 activation reporter assay, cell-based qHTS; hits give high values; in transgenic mouse T cells; stimulated with anti-CD3/CD4/CD28 beads
# From the text: The adaptive immune response against any infectious agent begins with the activation of an antigen specific T cell. This relatively rare and inert ("naive") T cell undergoes a massive proliferative expansion and differentiation process to generate sufficient number of potent pathogen-specific effector T cells. The effector T cells fight the infection by making cytokines and helping other cells to become fully armed as well. If any naive T cell has antigen receptors (TCRs) that can be activated by self peptides, then a variety of regulatory mechanisms kick in to prevent this cell from performing to its full potential. These processes collectively constitute the phenomenon of immunological tolerance and their failure leads to autoimmunity. One arm of tolerance involves generation of biochemical negative feedback downstream of the TCR (tuning). This is especially relevant to self antigens present in the body over long periods of time (chronic), which form the bulk of our proteome. The negative feedback serves to tune the TCR signaling, such that the ambient antigenic stimulation is nullified intracellularly. Unfortunately, this critical machinery serves as a target for chronic viral, bacterial and parasitic infections (as well as tumors), which can evade a robust immune response, simply by allowing T cells to tune down their signaling to pathogen or malignancy derived antigens. As such, disrupting the tuning in such cases would allow the tolerant T cell to function again and deliver a robust effector response.
# If a therapeutic can restore responsiveness to the tuned down T cell, even for a short time, they could combat the pathogen without any additional immunization. To that end, we have developed a sensitive HTS T cell based assay based on IL-2. This assay will be screened against the Molecular Libraries Small Molecule Repository (MLSMR) to find small molecules that could elicit this response.
# NIH Chemical Genomics Center [NCGC]
# NIH Molecular Libraries Probe Centers Network [MLPCN]
# Assay Submitter (PI): Ron Schwartz, NIAID
# 4 microL (750 cells/well) of unstimulated transgenic mouse T cells (columns 1-3,5-48) are dispensed into Aurora LoBase, black clear-bottom 1536-well assay plates; column 4 receives an identical concentration of transgenic memory T cells as a non-tolerant control. Compounds are then transferred via Kalypsys pin tool equipped with 1536-pin array (10 nL slotted pins, V&P Scientific, San Diego, CA). Following addition of compound and a 60 minute incubation, 1 microL of bead stimulation solution ((0.04 micron Fluospheres (Life technologies, CA) coated with 10ug/ml each anti-CD3 and anti-CD4 (clones 2C11 and GK1.5, BD Biosciences, CA) and mixed with 1ug/ml anti-CD28 (clone PV-1, BD biosciences, CA)). columns 2-48) is added to stimulate the IL-2 response pathway; media is instead added to column 1 as an unstimulated control, while PMA/ionomycin (Sigma Aldrich, MO) is added to column 3 as a control for IL-2 tolerance bypass. The plates are then incubated at 37 degrees C for 18 hours. EGFP and DsRed signal are then detected using an Acumen eX3 Explorer fluorescent plate cytometer. All cells are dispensed in cell media containing EHAA (Quality Biologicals, MD), RPMI (Quality Biologicals, MD), Glutamine (Life Technologies, CA), Penicillin/Streptomycin (Quality Biologicals, MD), 2-ME (Sigma Aldrich, MO) and 10% FBS (Gemini Bioproducts, CA) .
row,SMILES,activation
1,CC(=O)CC[C@@H](C)O[C@@H]1OC(C)[C@H](O)CC1O (stereo partly specified),0.121%
2,COc1ccc(COC[C@H](CC(C)C)N2CCN(C(=O)c3cccc(C(F)(F)F)c3)CCC2=O)cc1,-1.15%
3,Nc1nc(-c2sc3nc4c(cc3c2N)CCCC4)nc(N2CCOCC2)n1,-1.7%
4,CCOc1ccccc1NC(=O)C12CC3CC(C1)CC(c1ccc(C)cc1)(C3)C2,-4.57%
5,O=C(NCCCNC(=O)NC1CCCCC1)NC1CCCCC1,2.89%
6,COc1ccc(/C=C/CN2CCN(Cc3ccc(C)cc3)C(CCO)C2)cc1 (stereo unspecified),0.996%
7,OC(CNCc1ccc(Cl)c(Cl)c1)c1ccccc1 (stereo unspecified),0.815%
8,CCOc1ccc(-n2c(SC(C)C(=O)OC)nc3c(c2=O)SCC3)cc1 (stereo unspecified),-0.633%
9,O=S(=O)(Nc1nccs1)c1ccc2c(c1)OCCO2,-0.72%
10,CCOc1ccc(C(=O)NC(C(=O)NCc2ccccn2)C(C)C)cc1 (stereo unspecified),-4.42%
11,O=C(NCc1cccnc1)c1cc(C2CCCCN2C(=O)CCc2ccccc2)on1 (stereo unspecified),-0.0033%
12,OCC1(CO)CC2(C1)CC(CO)(CO)C2,0.276%
13,O=C1CCC(Cc2ccccc2)N1 (stereo unspecified),-3.46%
14,Cc1cc(C)c2c(-n3cccc3)c(C(=O)NNS(=O)(=O)c3ccc(F)cc3)sc2n1,0.79%
15,O=C(O)CN(Cc1ccco1)S(=O)(=O)c1ccccc1,0.214%
16,CCN(CC(=O)NCCCN1CCOCC1)S(=O)(=O)c1cc(Cl)ccc1Cl,-0.326%
17,Cn1cccc1Cc1nnc(SCC(=O)NCCc2ccccc2)n1-c1ccc(F)cc1,-0.845%
18,Cc1cccc(NC(=O)CSc2nc3c(c(=O)[nH]2)CCC3)c1C,-0.45%
19,CC(C)(C)C(=O)NNC(=O)c1ccc(Oc2cc(Cl)cc(Cl)c2)o1,0.282%

row,SMILES,activation
1,CCOc1ccc(Nc2nc(Cc3nnc(SCC(=O)c4ccc(C)cc4)o3)cs2)cc1,-0.186%
2,COc1ccccc1N(CC(=O)Nc1ccccc1C(=O)N1CCCC1)S(C)(=O)=O,-1.54%
3,CCN(CC)S(=O)(=O)c1ccc(N2CCN(C)CC2)c(NC(=O)Nc2ccccc2F)c1,-1.22%
4,Cc1ccc(N(Cc2cc(=O)[nH]c3ccccc23)C(=O)CCl)cc1,-4.77%
5,COc1ccc(CCNC(=O)c2ccc(NC(=O)CC3SC(N4CCCCC4)=NC3=O)cc2)cc1OC (stereo unspecified),1.44%
6,CC(=O)N(Cc1cccs1)C1CCOC(C)(C)C1 (stereo unspecified),-0.456%
7,COc1ccc(N2CCN(CCNC(=O)CCN3C(=O)COc4ccccc43)CC2)cc1,-1.26%
8,OCCCC1CCCCN1Cc1nc(Cc2ccccc2Cl)no1 (stereo unspecified),1.46%
9,CN(C)S(=O)(=O)c1ccc(N2CCCC2)c(C(=O)NCc2ccccc2)c1,0.204%
10,O=C(O)CCCCOn1ccnc1,1.09%
11,CCCN(CC1CC1)C(=O)COC(=O)c1ccc(C)cc1O,-0.72%
12,CSc1nsc(SC)c1NC(=O)OC1CCCCC1,-1.77%
13,Cc1ccc(-n2c(C)nnc2SCC(=O)NC2CC2)cc1,-1.22%
14,Cc1cccc2[nH]c(CN(C)C(=O)C3CCC(=O)N(CCc4ccccc4)C3)nc12 (stereo unspecified),-4.62%
15,C=CCOC(=O)N1CCC2CC1c1cc(-c3ccc(OC)cc3)ccc12 (stereo unspecified),-0.638%
16,Cc1ccc(NC(=O)c2nc[nH]c2C(=O)N2CCCCC2)c(C(=O)c2ccccc2)c1,-0.352%
17,CN1CCN(c2ccc(CNS(=O)(=O)c3cccc(F)c3)cc2)CC1,-0.358%
18,O=c1[nH]c(CSc2ccccc2)nc2c1oc1ccccc12,0.844%
19,Cc1c(C(=O)NC(=S)NCc2cccnc2)oc2ccccc12,-3.54%

row,SMILES,activation
1,CCn1nc(C)c(CN2CCN(Cc3ccc(OC)c(C)c3C)C(CCO)C2)c1C (stereo unspecified),-3.09%
2,CC1CN(C(=S)Nc2cccc(F)c2)CC(C)O1 (stereo unspecified),0.508%
3,COc1cccc(C(=O)Nc2c3c(nn2-c2cccc(C)c2C)CS(=O)(=O)C3)c1OC,-0.743%
4,CCCn1c(=O)c2[nH]c(C3CCCC3)nc2n(CCC)c1=O,-0.643%
5,COc1ccc(CCc2nnc(CCC(=O)NCc3cnn(-c4ccccc4C)c3)o2)cc1,-0.0481%
6,COC(=O)C1=C(N)Oc2c(oc(CO)cc2=O)C1c1c(F)cccc1Cl (stereo unspecified),1.1%
7,CC(C)CN1C(=O)CN(S(C)(=O)=O)CC1(C)C(=O)NCc1ccccc1 (stereo unspecified),-0.324%
8,COc1cc(C(F)(F)F)nc2c(Br)c(C(C)(C)C)nn12,-2.42%
9,CCO[C@H]1OC(C(=O)N2CCOCC2)=C[C@@H](c2ccc3c(c2)OCO3)[C@@H]1CCCO,-0.126%
10,CCOc1cc(S(=O)(=O)NC2CC(C)(C)NC(C)(C)C2)ccc1F,0.923%
11,CCOC(=O)N1CCC(N2Cc3cccc(C(=O)Nc4ccc(S(=O)(=O)N(CC)CC)cc4)c3C2=O)CC1,-2.11%
12,COc1cccc2oc(CCc3ccccc3)cc(=O)c12,2.76%
13,CC(C)(C)NC(=O)CN1CCC(NC(=O)C23CC4CC(CC(C4)C2)C3)CC1,-0.682%
14,CCC[C@H]1CCCC/C=C\CCCC(=O)OCCN1C(=O)OC(C)(C)C,-3.09%
15,CCN1/C(=C\c2ccc3ccccc3[n+]2CC)Sc2cc(C)ccc21,83.8% (active)
16,COc1ccccc1CNC(=O)C1CCCN(S(=O)(=O)c2cccc3cccnc23)C1 (stereo unspecified),-1.32%
17,CC(=O)c1c(C)[nH]c(C(=O)Nc2cc(S(=O)(=O)N(C)C)ccc2C)c1C,0.322%
18,Cc1ccc(S(=O)(=O)CC(=O)Nc2sc(C)c(C)c2C(N)=O)cc1,0.0351%
